Pf Dd2 inh = blocks in vitro growth of P. falciparum Dd2. P. falciparum Dd2 growth, SYBR Green, 72 h. Potency, µM (doses to about 28.9 µM), inactives show at the highest dose activity, negative = inhibition, hits mostly inhibitors. hit rate 4.3% among 120,000. AID 1347417; active means well fitted inhibition curve with a large enough effect;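 further: plate controls were DMSO vehicle for no effect and reference drug for full effect; nearly all actives have a fitted effect of over 65% in size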
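Infected erythrocytes (Dd2, 0.3% parasitemia, 2.5% hematocrit final) are added to compound in RPMI-1640/Albumax II medium, grown 72 h at 37C in low oxygen, then lysed with saponin/Triton-X containing SYBR Green and read by fluorescence.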
* hit, by the source's call; i = inactive; [ ] = remark or other dose. The full list was thinned out, with hits kept by preference. Potency means the concentration at half of the fitted maximal effect.

SMILES	Pf Dd2 inh
CCN(CC)c1cc2c(cc1F)c(=O)c(S(=O)(=O)c1ccccc1)cn2Cc1ccccc1	13µM*
O=C(Nc1ccc(Oc2ccccc2)cc1)N[C@H]1CO[C@H]2[C@@H]1OC[C@@H]2n1cc(-c2ccccn2)nn1	-22%
COCCN1Cc2[nH]nc(-c3ccsc3)c2CC1=O	1%[44.1 µM]
O=C1Nc2ccccc2CN(Cc2ccc(Cl)cc2)C12CCNCC2	7.1µM*
CCCc1noc(-c2ccn3c(CNC(=O)c4ccccc4OC)nnc3c2)n1	-10%
O=C(COc1ccccc1)N1CCC([C@@H]2CNC[C@H]2CO)CC1	11%
O=C(Nc1cccc(Cl)c1)N1CCCCC1c1noc(COCC2CC2)n1 (centres undefined)	-20%
CCOc1cccc(C2Nc3ccccc3-c3cc(C)nn32)c1O (centres undefined)	1µM*
COCC1CN(C(C)=O)CC12CCN(Cc1ccc(Cl)c(F)c1)CC2 (centres undefined)	-20%
Cc1ccn2c(Nc3ccc4c(c3)OCCO4)c(-c3ccc(Cl)s3)nc2c1	-3%
Cc1nnc2n1CCC(NC(=O)c1cc(C3CC3)[nH]n1)CC2 (centres undefined)	49%
O=C(O)CCc1ccnc(N2CCCC2)c1	7%
O=C(Nc1cccc(Cl)c1)c1cnc2c(c1)N([S+](=O)([O-])c1cccnc1)CCC2	11µM*
CCOc1ccc(C(=O)Nc2ccc(S(=O)(=O)N(Cc3ccccc3)c3ccccc3)cc2)cc1	10µM*
O=C(Cc1cc2c(cc1Cl)OCCO2)N[C@@H]1COCC[C@@H]1OCC1CC1	-5%
CCc1ccccc1NC(=O)Cn1c(-c2ccccc2)nc(C)cc1=O	-4%
COc1ccc(C(=O)Nc2ccc3c(c2)CN(Cc2ccc(F)cc2)C(=O)C(C)O3)c(OC)c1 (centres undefined)	i
COc1ccc(NC(=O)CC2CCCN(c3cnn(CC4CC4)c(=O)c3)C2)cc1 (centres undefined)	i
CCc1noc(Cc2c(C)nn(-c3ccccc3)c2C)n1	-12%
CC(C)[S+](=O)([O-])N1CCC(c2nnc3n2C(C(=O)O)CC3)CC1 (centres undefined)	18%
COc1ccc(OC)c(NC(=O)c2oc3c(c2C)-c2nn(Cc4ccc(Cl)cc4)cc2CC3)c1	10µM*
Cc1ccc2nc(-c3ccc(C)c(NC(=O)CSc4ccc(Cl)cc4)c3)oc2c1	0%
Cc1ccc2nc(-c3cccnc3)c(Nc3ccc(C(C)C)cc3)n2c1	18%
Cc1cc(C)cc(C(=O)NC2CCN(c3cc(-c4ccccc4)[nH]n3)CC2)c1	-9%
CCOc1ccccc1NC(=O)N1CCCCCCN(C)C(=O)CC1	-24%
SMILES	Pf Dd2 inh
COc1ccc(-n2c(=O)c3c(n2Cc2ccccc2)CN(Cc2c(C)noc2C)CC3)cc1	13%
Cc1nc2cc(-c3nc(CC4CCN(C)CC4)nn3CCO)ccc2s1	6%
O=C(Nc1ccccc1)Nc1ccc(-c2nnc3n2CCCC3)cc1	31%
COc1ccccc1C(=O)N[C@@H]1CN(Cc2ccncc2)C[C@H]1CN(C)C	-21%
N#Cc1nc(/C=C/c2ccc(F)cc2)oc1N1CCN(c2ccccc2)CC1	60%
COc1cc2c(cc1OC)C(C[C@H]1CN(C(=O)c3cccn3C)CC[C@H]1CC(=O)O)=NCC2	0%
CCN1C(=O)c2ccccc2Sc2ccc(NC(=O)c3ccc(Cl)cc3)cc21	i
CCCCN1C(=O)[C@@H]2C[C@@H](O)CN2C2(CN(CC3CC3)C2)C1=O	-18%[44.1 µM]
O=C1NC(=NC2CCCC2)C2(CCN([S+](=O)([O-])c3ccccc3)CC2)N1c1cccnc1	16%
O=C(CCCCCn1c(=O)[nH]c2ccccc2c1=O)NCc1ccccc1	10µM*
COC[C@@H]1CN(Cc2ccc(OC)c(C)c2)C[C@H]1C(=O)NC1CC1	-2%
OC1(c2csc(CN3CCN(c4ccccn4)CC3)n2)CCN(Cc2ccccc2)CC1	8.9µM*
Cc1cnc(CC2CCCN(C(=O)N(C)C)C2)n1C(C)C (centres undefined)	-11%
CC(=O)N1CC[C@H](c2nc3ncccc3[nH]2)C1	22%[44.1 µM]
O=C(Nc1nccs1)c1ccc2c(c1)OCCN(c1ccccc1)C2	10µM*
C[C@@H](NC(=O)c1ccc2c(c1)OCO2)c1onc(-c2ccc(F)cc2)c1C(=O)O	17%[44.1 µM]
CCC(=O)N1CCc2cc(Br)cc(S(=O)(=O)CCC(=O)NCCc3ccc(C)cc3)c21	-13%
O=C1Nc2ccccc2C12CCN(S(=O)(=O)c1ccccc1)C2 (centres undefined)	-16%
N#Cc1ccccc1CN1CCCCCCNC(=O)[C@@H]2CCC[C@@H]21	2.8µM*
COC(=O)[C@@H]1Cc2nc[nH]c2CN1Cc1ccc(C(=O)O)cc1	36%[44.1 µM]
COc1ccc(C(CNC(=O)COc2cc(C)cc(C)c2)N2CCCCC2)cc1 (centres undefined)	i
CCOc1ccc(C2Cn3nnc(-c4nc(-c5cccc(C)c5)no4)c3CO2)cc1 (centres undefined)	-26%
CCOc1cc(C2CC(=O)Nc3cc4c(cc32)OCCO4)ccc1O (centres undefined)	-12%
COc1cccc(CNC(=O)[C@@H]2C[C@@H](O)CN2C2CCN(C(=O)C(C)C)CC2)c1	-3%
COc1ccc(NC(=O)CCC2CCCN(C(=O)c3ccccc3SC)C2)cc1Cl (centres undefined)	i
